Source: PubChem BioAssay
Active and inactive are the calls of the source. Unless noted, how the calls were made is not given here.

Legend:
[1] = A549 cell viability effects, profiling panel, calcein-AM fluorescence, 48 h, basal (AID 1162); conditions: higher = more signal; further: test concentration not given here
[2] = adipocyte viability effects, profiling panel, cell-based, 3T3-L1 adipocytes, calcein-AM fluorescence, 48 h, basal (AID 1163); conditions: 3T3-L1 adipocytes viability, higher = more signal; further: test concentration not given here
[3] = HepG2 cell viability effects, profiling panel, calcein-AM fluorescence, 48 h, basal (AID 1164); conditions: higher = more signal; further: test concentration not given here
[4] = MM1S cell viability effects, profiling panel, calcein-AM fluorescence, 48 h, basal (AID 1165); conditions: higher = more signal;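 further: viability of MM1S multiple myeloma cells under basal unstimulated conditions; test concentration not given here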
[5] = basal RPMI8226 viability, no added stimulus, profiling panel, cell-based, calcein-AM fluorescence, 48 h, PK04 Diversity Set (AID 1166); conditions: RPMI8226 myeloma viability, higher = more signal;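 further: cells grown under basal conditions without added stimulus; test concentration not given here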
[6] = basal HepG2 mitochondrial membrane potential changes, profiling panel, cell-based, JC-1 fluorescence, 24 h, 100 nL compound (AID 1167); conditions: higher = more signal; further: test concentration not given here
[7] = basal 3T3-L1 adipocyte mitochondrial potential changes, profiling panel, cell-based, JC-1 fluorescence, 3T3-L1 adipocytes, 24 h, 100 nL compound (AID 1168); conditions: JC-1 mitochondrial fluorescence, higher = more signal, called active from +8 up or from −8 down; further: test concentration not given here
[8] = basal RPMI8226 mitochondrial membrane potential changes, profiling panel, cell-based, JC-1 fluorescence, 24 h, 100 nL compound (AID 1169); conditions: RPMI8226 myeloma, JC-1 mitochondrial potential fluorescence, higher = more signal; further: test concentration not given here
[9] = basal MM1S mitochondrial membrane potential changes, profiling panel, cell-based, JC-1 fluorescence, 24 h, 100 nL compound (AID 1170); conditions: higher = more signal; further: test concentration not given here
[10] = A549 lung cancer cell viability effects, profiling panel, resazurin fluorescence, 24 h, PK04 Diversity Set (AID 1171); conditions: higher = more signal, called active from +8 up or from −8 down; further: test concentration not given here
[11] = HepG2 liver cancer cell viability effects, profiling panel, resazurin fluorescence, 24 h, PK04 Diversity Set (AID 1172); conditions: higher = more signal; further: test concentration not given here
[12] = basal S. cerevisiae growth modulation, no modifier, primary screen, OD600, strain BY4716, 24 h, basal condition (AID 1173); conditions: OD600, 24 h, higher = more signal, called active from +8 up or from −8 down
[13] = MM1S myeloma cell viability, profiling panel, resazurin fluorescence, basal, 24 h, PK04 Diversity Set (AID 1174); conditions: higher = more signal, called active from +8 up or from −8 down;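 further: MM1S multiple myeloma cell line; test concentration not given here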
[14] = biological target: Dihydroorotate dehydrogenase (quinone), mitochondrial (Plasmodium falciparum (isolate 3D7)) (UniProt Q08210); experiment: PfDHODH enzyme inhibitors, primary screen, biochemical, C-terminal His tag, absorbance 600 nm (AID 1175); conditions: DCIP absorbance 600 nm, higher = more signal, called active from +8 up or from −8 down;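 further: recombinant parasite enzyme with a five histidine tag at its C terminus; test concentration not given here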
[15] = P. aeruginosa biofilm formation inhibitors, primary screen, strain PAO1, LB-PBS medium, absorbance 600 nm (AID 1176); further: test concentration not given here; conditions: P. aeruginosa PAO1 growth/biofilm, A600, 12 h; higher = more signal
[16] = S. cerevisiae RM11-1a growth modifiers, primary screen, strain RM11-1a, OD600, basal, 24 h (AID 1177); conditions: OD600, 24 h, higher = more signal, called active from +8 up or from −8 down;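 further: cultures grown under basal conditions with no added stressor; test concentration not given here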
[17] = E. coli acrAB mutant growth effects, primary screen, E. coli filamentation inducers, strain DRC39, OD650, 24 h (AID 1178); conditions: higher = more signal, called active from +8 up or from −8 down;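 further: growth measured as culture turbidity by optical density at 650 nm; test concentration not given here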
[18] = E. coli acrAB mutant growth effects, primary screen, E. coli filamentation inducers, strain DRC39, OD650, 48 h (AID 1179);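 further: screen aims at cell division blockers that make cells filament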; conditions: E. coli DRC39 delta-acrAB growth, higher = more signal, called active from +8 up or from −8 down
[19] = RPMI8226 myeloma cell viability, profiling panel, resazurin fluorescence, basal, 24 h, PK04 Diversity Set (AID 1180); conditions: higher = more signal;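 further: RPMI8826 multiple myeloma cell line at 5000 cells per well; test concentration not given here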
[20] = biological target: E3 ubiquitin-protein ligase XIAP (Homo sapiens) (UniProt P98170); experiment: XIAP binders, primary screen, biophysical, small-molecule microarray, fluorescence 635 nm (AID 1181); conditions: small-molecule microarray binding, higher = more signal;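 further: score merges 667 nm emission and signal to noise over triplicate slides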
E3 ubiquitin-protein ligase XIAP (Homo sapiens), sequence (P98170 whole entry, looked up): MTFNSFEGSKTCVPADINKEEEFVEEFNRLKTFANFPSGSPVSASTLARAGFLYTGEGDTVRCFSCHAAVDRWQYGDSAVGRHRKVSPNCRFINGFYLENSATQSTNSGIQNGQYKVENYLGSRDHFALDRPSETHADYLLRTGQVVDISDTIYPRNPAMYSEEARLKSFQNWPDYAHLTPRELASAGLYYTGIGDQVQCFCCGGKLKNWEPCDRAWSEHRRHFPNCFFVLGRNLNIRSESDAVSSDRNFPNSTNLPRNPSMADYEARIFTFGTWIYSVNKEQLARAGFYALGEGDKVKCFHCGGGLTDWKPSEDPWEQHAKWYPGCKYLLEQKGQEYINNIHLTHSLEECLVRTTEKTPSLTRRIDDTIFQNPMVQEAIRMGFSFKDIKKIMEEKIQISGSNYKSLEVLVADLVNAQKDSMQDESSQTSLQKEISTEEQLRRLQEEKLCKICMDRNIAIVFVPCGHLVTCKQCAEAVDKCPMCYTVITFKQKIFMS

Dihydroorotate dehydrogenase (quinone), mitochondrial (Plasmodium falciparum (isolate 3D7)), sequence (Q08210 whole entry, looked up): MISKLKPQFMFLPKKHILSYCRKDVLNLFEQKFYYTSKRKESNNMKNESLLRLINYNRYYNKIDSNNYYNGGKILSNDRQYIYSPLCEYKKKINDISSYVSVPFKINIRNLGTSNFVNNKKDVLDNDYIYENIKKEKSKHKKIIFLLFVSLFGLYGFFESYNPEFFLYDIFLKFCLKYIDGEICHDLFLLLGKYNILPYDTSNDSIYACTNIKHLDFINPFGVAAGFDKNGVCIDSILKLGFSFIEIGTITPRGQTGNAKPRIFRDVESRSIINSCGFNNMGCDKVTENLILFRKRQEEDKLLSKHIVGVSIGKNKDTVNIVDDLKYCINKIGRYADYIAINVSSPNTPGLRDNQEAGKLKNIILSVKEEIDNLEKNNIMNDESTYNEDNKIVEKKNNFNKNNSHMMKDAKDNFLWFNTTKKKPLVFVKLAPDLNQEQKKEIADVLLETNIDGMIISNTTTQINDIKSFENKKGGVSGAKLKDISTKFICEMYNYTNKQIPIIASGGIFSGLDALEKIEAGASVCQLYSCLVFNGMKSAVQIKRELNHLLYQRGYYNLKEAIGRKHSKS

Structure (SMILES) | z-score [1] | z-score [2] | z-score [3] | z-score [4] | z-score [5] | z-score [6] | z-score [7] | z-score [8] | z-score [9] | z-score [10] | z-score [11] | z-score [12] | z-score [13] | composite z-score [14] | z-score [15] | z-score [16] | z-score [17] | z-score [18] | z-score [19] | composite z-score [20]
O=C(NN=C1C[C@@H](O)[C@@H](O)[C@@H]2[C@@H]3C(=O)N(C[C@@H]4CCCO4)C(=O)[C@@H]3CC[C@@H]12)OCc1ccccc1 | 0.468 | 0.211 | -0.293 | -0.745 | 0.215 | 0.795 | 0.131 (inactive) | 0.103 | -0.989 | -0.451 (inactive) | 0.0986 | -0.485 (inactive) | 0.169 (inactive) | -2.17 (inactive) | 0.328 (inactive) | -1.49 (inactive) | -0.0573 (inactive) | 0.118 (inactive) | -0.111 | 0.0623
CCOC(=O)[C@H](Cc1ccccc1)NC(=O)CCC1CC(OC(=O)NCCc2ccc(F)cc2)CC2(CCCC(COC(=O)NCc3ccccc3)O2)O1 (stereo not given in full) | 0.199 | -0.765 | -0.12 | 0.399 | -0.816 | 0.968 | 0.509 (inactive) | -0.191 | -0.266 | 0.56 (inactive) | 0.567 | -0.298 (inactive) | 0.159 (inactive) | -0.447 (inactive) | 0.013 (inactive) | 0.694 (inactive) | 0.321 (inactive) | -0.158 (inactive) | -0.0066 | -0.0525
CC(CCN1CCCc2nc(C)c(C)cc21)=NOC(C)CN1CCCCc2nc(C)c(C)cc21 (stereo not given) | -0.37 | -0.219 | -0.508 | -0.675 | -0.388 | 1.83 | -1.86 (inactive) | 0.264 | 0.547 | -0.0774 (inactive) | -0.0007 | 1.38 (inactive) | -0.221 (inactive) | 0.131 (inactive) | 1.3 (inactive) | 1.02 (inactive) | 0.315 (inactive) | -0.554 (inactive) | 0.347 | 0.593
COc1ccc(O[C@@H]2[C@H](O)CO[C@H]2C=Cc2ccccc2)cc1 | 0.576 | 0.759 | 0.898 | -0.418 | -0.483 | 0.364 | 0.0785 (inactive) | 0.868 | -0.121 | -1.44 (inactive) | -1.03 | -4.4 (inactive) | -0.0321 (inactive) | -1.24 (inactive) | 0.83 (inactive) | -1.85 (inactive) | 0.988 (inactive) | -0.741 (inactive) | -0.473 | -0.113
CCN1C(=O)[C@H]2[C@H]3[C@H](O)[C@H](O)CC(=NO[C@@H](C)c4cn([C@H](CO)Cc5ccccc5)nn4)[C@@H]3CC[C@H]2C1=O | -0.293 | 0.0248 | -0.644 | -1.59 | -0.784 | -0.559 | -1.49 (inactive) | 0.695 | 0.0117 | -0.499 (inactive) | -0.817 | 0.833 (inactive) | -0.866 (inactive) | -0.642 (inactive) | 0.135 (inactive) | 0.47 (inactive) | 0.121 (inactive) | -0.336 (inactive) | -0.504 | 0.0451
CC(=O)OC[C@H]1O[C@H](CCON=C2[C@H]3CCn4c(=O)n(-c5ccccc5)c(=O)n4[C@H]3[C@H](O)[C@@H]3O[C@H]23)C=C[C@@H]1OC(C)=O | 0.0488 | -1.08 | 0.254 | -0.775 | -0.645 | -0.58 | -0.91 (inactive) | 0.602 | -0.876 | -0.862 (inactive) | -0.609 | 0.0957 (inactive) | -3.19 (inactive) | 0.33 (inactive) | -0.95 (inactive) | 0.393 (inactive) | 0.785 (inactive) | 1.17 (inactive) | -0.759 | -0.148
CO[C@H]1COC(=O)[C@@H](C)COC(=O)[C@@H](OCc2ccccc2)C=C[C@@H]1C | -0.162 | -0.197 | 0.373 | -0.112 | 0.473 | 0.485 | 0.531 (inactive) | 0.458 | 0.0911 | 0.39 (inactive) | 0.409 | -0.471 (inactive) | 0.687 (inactive) | 0.976 (inactive) | -0.601 (inactive) | 1.14 (inactive) | 0.334 (inactive) | -0.183 (inactive) | 0.681 | 0.131
CCOC(=O)[C@H](CC(C)C)NC(=O)CCC1CC(OC(=O)NCc2cccc3ccccc23)CC2(CCCC(COC(=O)NCc3ccncc3)O2)O1 (stereo not given in full) | 0.357 | -0.0315 | -0.215 | -3.43 | -1.8 | 0.991 | 0.666 (inactive) | -0.12 | -1.14 | 0.645 (inactive) | -0.232 | -0.101 (inactive) | 0.192 (inactive) | 0.0964 (inactive) | 0.368 (inactive) | 0.559 (inactive) | 1.1 (inactive) | 0.399 (inactive) | -0.404 | -0.105
C[C@H]1Cc2c(COc3ccccc3)nc3c(c2CO1)CN(CCOc1ccccc1)CC3 | 1.05 | 0.175 | 0.93 | -0.125 | -0.517 | 2.33 | 0.678 (inactive) | -0.041 | 0.184 | -0.0515 (inactive) | -0.503 | -3.09 (inactive) | 0.598 (inactive) | -0.555 (inactive) | 1.69 (inactive) | -0.466 (inactive) | 1.52 (inactive) | 0.996 (inactive) | 0.961 | -0.0767
